# Assay results reported in the supplement of paper PMC12282887.
# ± gives the standard deviation of the averaged measurements.
# Tested on: E. coli BW25113 marRABp lux reporter
# Test: promoter activity interaction Z-score (Lux/OD deviation from empty-vector control); higher = stronger promoter induction by the compound
# Protocol: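 E. coli BW25113 (wild type or ΔmarA/ΔsoxS/Δrob) carrying pTU175 luxCDABE promoter reporters was grown in LB in 384-well plates at 37°C with each of 94 compounds at 4 two-fold concentrations, in biological duplicates. Luminescence and OD600 were read every 30 min for 12 h and integrated as AUC over 8 h (0-8 h WT, 1-9 h mutants). Lux AUC was divided by OD AUC; the interaction score is the residual of a Huber robust fit of each promoter against the empty-vector control, then Z-transformed per promoter.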
Compound,"promoter activity interaction Z-score (0.063 µg/ml, genetic background: wild type)","promoter activity interaction Z-score (0.063 µg/ml, genetic background: ΔmarA)","promoter activity interaction Z-score (0.063 µg/ml, genetic background: Δrob)","promoter activity interaction Z-score (0.063 µg/ml, genetic background: ΔsoxS)","promoter activity interaction Z-score (0.13 µg/ml, genetic background: wild type)","promoter activity interaction Z-score (0.13 µg/ml, genetic background: ΔmarA)","promoter activity interaction Z-score (0.13 µg/ml, genetic background: Δrob)","promoter activity interaction Z-score (0.13 µg/ml, genetic background: ΔsoxS)","promoter activity interaction Z-score (0.25 µg/ml, genetic background: wild type)","promoter activity interaction Z-score (0.25 µg/ml, genetic background: ΔmarA)","promoter activity interaction Z-score (0.25 µg/ml, genetic background: Δrob)","promoter activity interaction Z-score (0.25 µg/ml, genetic background: ΔsoxS)","promoter activity interaction Z-score (0.51 µg/ml, genetic background: wild type)","promoter activity interaction Z-score (0.51 µg/ml, genetic background: ΔmarA)","promoter activity interaction Z-score (0.51 µg/ml, genetic background: Δrob)","promoter activity interaction Z-score (0.51 µg/ml, genetic background: ΔsoxS)","promoter activity interaction Z-score (0.073 µg/ml, genetic background: wild type)","promoter activity interaction Z-score (0.073 µg/ml, genetic background: ΔmarA)","promoter activity interaction Z-score (0.073 µg/ml, genetic background: Δrob)","promoter activity interaction Z-score (0.073 µg/ml, genetic background: ΔsoxS)","promoter activity interaction Z-score (0.15 µg/ml, genetic background: wild type)","promoter activity interaction Z-score (0.15 µg/ml, genetic background: ΔmarA)","promoter activity interaction Z-score (0.15 µg/ml, genetic background: Δrob)","promoter activity interaction Z-score (0.15 µg/ml, genetic background: ΔsoxS)","promoter activity interaction Z-score (0.29 µg/ml, genetic background: wild type)","promoter activity interaction Z-score (0.29 µg/ml, genetic background: ΔmarA)","promoter activity interaction Z-score (0.29 µg/ml, genetic background: Δrob)","promoter activity interaction Z-score (0.29 µg/ml, genetic background: ΔsoxS)","promoter activity interaction Z-score (0.58 µg/ml, genetic background: wild type)","promoter activity interaction Z-score (0.58 µg/ml, genetic background: ΔmarA)","promoter activity interaction Z-score (0.58 µg/ml, genetic background: Δrob)","promoter activity interaction Z-score (0.58 µg/ml, genetic background: ΔsoxS)"
N=C(NCCCCCCNC(=N)NC(=N)Nc1ccc(Cl)cc1)NC(=N)Nc1ccc(Cl)cc1 [Chlorhexidine],-0.0555 ± 0.078,0.0409 ± 0.0035,0.173 ± 0.2,0.0219 ± 0.055,-0.193 ± 0.069,-0.0353 ± 0.43,0.0384 ± 0.087,0.0405 ± 0.19,0.0425 ± 0.12,-0.101 ± 0.24,0.121 ± 0.2,0.165 ± 0.33,-0.283 ± 0.1,0.127 ± 0.37,-0.0583 ± 0.11,0.00237 ± 0.085,–,–,–,–,–,–,–,–,–,–,–,–,–,–,–,–
COc1cc(Cc2cnc(N)nc2N)cc(OC)c1OC [Trimethoprim],–,–,–,–,–,–,–,–,–,–,–,–,–,–,–,–,-0.00717 ± 0.14,0.354 ± 0.26,0.118 ± 0.14,0.299 ± 0.38,1.11 ± 0.81,1.71 ± 0.26,0.43 ± 0.16,0.811 ± 0.45,0.921 ± 0.63,1.36 ± 0.27,0.367 ± 0.12,0.729 ± 0.19,0.146 ± 0.067,0.423 ± 0.12,0.143 ± 0.17,0.484 ± 0.068
